# Gal4-VP16 FLuc: inhibits Gal4-VP16 luciferase reporter, ROR gamma counter-screen; Drosophila S2 Gal4-VP16 UAS-luciferase, luminescence, 20 h; Potency, µM (series often up to 53.6 µM), without a hit: top-dose activity, negative = inhibition, hits mostly inhibitors; actives 3.5% (n = 310,000);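 also: Gal4-VP16 expression switched on by copper sulfate through the metallothionein promoter; potency is read from the fitted curve at half-maximal effect; nearly all actives have a fitted effect of over 50% in size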
# IL1B secr inh: blocks inflammasome-driven IL-1 beta release; THP-1 LPS/ATP IL-1B secretion, AlphaLISA, 16 h; stronger effect = lower value; actives 4.7% (n = 360,000); activity change, % at 57.5 µM; in the data active = activity change below about -50%; inconclusive = mostly about -30% to -49%
#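 THP-1 cells pretreated 1 hr with compounds (up to 57.5 uM final), then stimulated with LPS (250 ng/mL final) plus ATP (1.25 mM final); secreted IL-1B measured by AlphaLISA after 16 hr, decreased signal indicating inhibition.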
# DT40 TDP1 no CPT: qHTS for Inhibitors of human tyrosyl-DNA phosphodiesterase 1 (TDP1): qHTS in cells in absence of CPT; DT40 Tdp1-/- hTDP1 cells, no CPT, ATP luminescence, 48 h; Potency, µM (top dose mostly 46.2 µM), for the others: top-dose activity change, negative = growth inhibition, most hits filed as inhibitors; actives 15% (n = 420,000); also: potency is read from the fitted curve at half-maximal effect; nearly all actives have a fitted effect of over 55% in size
#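 Chicken DT40 Tdp1-/- cells stably complemented with human TDP1 were seeded at 400 cells/well with DMSO in place of 20 nM camptothecin. After compound pinning, cells grew at least 48 hr at 37 °C; viability read by CellTiter-Glo luminescence.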
# TDP1 cell CPT: DT40-hTDP1 cell growth loss with CPT; actives 12% (n = 420,000); chicken DT40 Tdp1-/-;hTDP1 cells + 20 nM CPT, ATP luminescence, 48 h; Potency, µM (top dose mostly 46.2 µM), inactives show at the highest dose activity change, negative = growth inhibition, hits mostly inhibitors; also: potency is read from the fitted curve at half-maximal effect; nearly all actives have a fitted effect of over 55% in size
#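 Chicken DT40 Tdp1-/- cells stably complemented with human TDP1 were seeded at 400 cells/well in medium containing 20 nM camptothecin, exposed to pin-transferred compounds, and grown at 37 °C for at least 48 hr. Viability was read as ATP luminescence.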
# ELG1 repair inh: ELG1-dependent DNA repair inhibition; actives 2.3% (n = 330,000); HEK293T ELG1-luciferase reporter, luminescence, 16 h; DNA damage induced by 5-fluorouridine; AID 504467; Potency, µM (top dose mostly 46.1 µM), without a hit: at the highest dose activity change, negative = inhibition, usual class: inhibitors; also: potency is read from the fitted curve at half-maximal effect; nearly all actives have a fitted effect of over 55% in size
#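 HEK293T cells expressing luciferase-tagged ELG1 (2,000/well) received 5-Fluorouridine plus compound or DMSO for 16 hr at 37 °C. Luciferase was read by ONE-Glo luminescence after 30 min at room temperature.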
# RORg inh: ROR gamma (mouse) transcription inhibition; Drosophila S2 Gal4-RORgamma UAS-luciferase reporter, 20 h; actives 5.4% (n = 310,000); Potency, µM (doses to about 53.6 µM), without a hit: at the highest dose activity change, negative = inhibition, actives largely listed as inhibitors; also: potency is read from the fitted curve at half-maximal effect; nearly all actives have a fitted effect of over 60% in size
# Target sequence (P51450 whole entry, looked up, the tested form may be a part): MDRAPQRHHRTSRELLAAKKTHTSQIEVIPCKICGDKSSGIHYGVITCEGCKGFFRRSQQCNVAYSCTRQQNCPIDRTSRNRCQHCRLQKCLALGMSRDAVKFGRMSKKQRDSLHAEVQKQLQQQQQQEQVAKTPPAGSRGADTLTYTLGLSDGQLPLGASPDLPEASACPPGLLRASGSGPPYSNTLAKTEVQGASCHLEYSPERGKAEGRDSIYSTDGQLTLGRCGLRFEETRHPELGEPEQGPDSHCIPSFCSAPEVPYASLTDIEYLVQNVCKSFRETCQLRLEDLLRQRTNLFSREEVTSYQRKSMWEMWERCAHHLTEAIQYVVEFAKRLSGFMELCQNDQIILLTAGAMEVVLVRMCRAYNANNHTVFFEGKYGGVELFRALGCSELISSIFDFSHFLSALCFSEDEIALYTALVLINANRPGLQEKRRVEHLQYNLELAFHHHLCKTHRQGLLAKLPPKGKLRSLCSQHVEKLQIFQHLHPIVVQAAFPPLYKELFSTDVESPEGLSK
#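 Using a luciferase readout, inhibitors were identified by reduced reporter activity in Drosophila cells coexpressing a copper-inducible Gal4–ROR gamma fusion and UAS-driven Photinus luciferase, incubated 20 hr after 700 uM copper sulfate.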
# An asterisk follows results filed as active; u = inconclusive; x = no result given. The list is not random: actives were taken first. Their share in the collection is about 21%. Unless noted, calls follow the shape of the dose curve; as a rule, active = well fitted curve in the direction sought with a large enough effect; inconclusive = small, poorly fitted or top-dose-only effect, or another doubt; inactive = no such curve, though single readings can be large; an effect the other way counts as inactive or inconclusive. % is scaled to controls: 0 for no effect and ±100 for the full control effect.
SMILES,Gal4-VP16 FLuc,IL1B secr inh,DT40 TDP1 no CPT,TDP1 cell CPT,ELG1 repair inh,RORg inh
Cc1ccc2c(=O)cc(C(=O)Nc3ccc(S(=O)(=O)N4CCCCC4)cc3)oc2c1,x,x,-19%,-23%,x,x
O=C(O)CSc1c2c(nc3cc(C(=O)Nc4ccc(F)c(Cl)c4)ccc13)CCCC2,-4%,1,-9%,-2%,13%,18%
CC(C)(C)OC(=O)N1CCC(c2c(C(=O)N3CCN(C4CCCCC4)CC3)cnn2-c2ccc(F)cc2)CC1,-6%,6,10%,-18%,4%,-6%
Cn1c(C(O)C(O)c2ccccc2)nc2ccccc21 (configuration not stated),1%,0,-27%,0%,14%,4%
CCOC(=O)c1ccc(NC(=S)NCc2ccccc2)cc1,u,-8,u,-21%,11%,14µM*
CC(OC(=O)c1nc(Cl)ccc1Cl)C(=O)c1ccccc1 (configuration not stated),x,-1,-1%,-1%,11%,x
O=C(N[C@@H](Cc1ccccc1)C(=O)OCc1ccccc1)c1nc[nH]c1C(=O)N1CCNCC1,x,-6,-17%,5%,18%,x
CN(C(=O)CSc1nc2ccccc2n1CC(=O)N(C)C1CCCCC1)c1ccc(F)cc1,x,x,29µM*,u,x,x
CC1C(=O)N2CCCc3cc(S(=O)(=O)Nc4ccc(Br)cc4F)cc1c32 (configuration not stated),x,x,-39%,u,x,x
CCOC(=O)[C@]12CCC=C1N(Cc1ccc(Cl)cc1Cl)C(=O)[C@H](CC(=O)NCc1ccc(OC)c(OC)c1)C2,x,-22,u,16µM*,x,x
CC(=O)NCCNc1ncncc1-c1ccccc1C,0%,x,1%,-14%,x,-4%
Nc1nc(C23CC4CCC(CC(C4)C2)C3)cs1,10%,-4,u,-4%,-4%,u
COc1ccc(CNC(=O)CS(=O)(=O)c2cccc3nsnc23)cc1,x,x,-21%,-3%,x,x
O=C1N(Cc2cccnc2)C[C@@H]2C[C@@H](c3ccc4nsnc4c3)N3CCC[C@@]123,4%,0,-6%,u,5%,19%
CC(C)(C)OC(=O)N1CCN(C(c2ccnc3ccccc23)c2nnnn2-c2ccc3c(c2)OCCO3)CC1 (configuration not stated),x,6,16µM*,u,x,x
CC(C)c1ccc(NC(=O)N2CCN(c3ccc(Cl)c(Cl)c3)CC2)cc1,x,x,0.92µM*,u,x,x
CCN1CCN(CCNC(=O)c2ccc(CS(=O)c3ccc(Br)cc3)o2)CC1 (configuration not stated),-1%,19,15%,-13%,-4%,-23%
COC(=O)Cn1cnc2c(nnn2-c2ccc(OC)cc2)c1=O,8%,0,-4%,u,0%,-1%
COc1cc(/C=N/NC(=O)C(=O)/C=C2\NC3(CCCC3)Cc3ccccc32)ccc1O,u,-12,u,u,23µM*,u
Cc1ccc(Nc2nc3nonc3nc2Nc2cccc(C(F)(F)F)c2)cc1Cl,x,x,0.46µM*,0.52µM*,x,x
O=C1CC[C@H](OCc2ccccc2)CCN1[C@H](CSc1ccccc1)Cc1ccccc1,u,-8,u,-27%,u,u
CC1=C(C(=O)OC2CCCC2)C(c2coc3ccc(C)cc3c2=O)C2=C(CCCC2=O)N1 (configuration not stated),-9%,-16,21µM*,u,5%,-4%
COc1ccc2c(c1)C(=O)[C@H](OC(=O)N[C@H]1CCCc3ccccc31)[C@@H](c1ccc(OC)c(Br)c1)O2,2%,x,x,x,x,-3%
CC(=O)O[C@]1(C)CC[C@]23CC1C(C)(C)C2CC[C@@H]3C (some centres not stated),-1%,x,15%,-7%,x,-5%
Cc1ccc(N2CC(c3nc4ccccc4n3C)CC2=O)cc1C (configuration not stated),-7%,-2,u,-18%,-2%,-7%
SMILES,Gal4-VP16 FLuc,IL1B secr inh,DT40 TDP1 no CPT,TDP1 cell CPT,ELG1 repair inh,RORg inh
CCCCNS(=O)(=O)c1ccc2nc(SCC(=O)Nc3sccc3C#N)[nH]c2c1,13µM*,8,u,23µM*,16µM*,4%
CC(C)[N+](C)(C)CC(O)COc1cccc2ccccc12 (configuration not stated),-5%,x,-22%,9%,x,0%
O=C(Nc1nc2ccccc2s1)c1ccc(Cl)s1,-33%,-1,u,-9%,u,8.9µM*
O=C(Nc1ccc(S(=O)(=O)NC2=NCCCCC2)cc1)c1ccc([N+](=O)[O-])s1,x,-57*,10µM*,5.2µM*,u,x
COc1cc(/C=N/NC(=O)c2cc(-c3ccccc3)nc3ccccc23)ccc1O,-9%,48,u,u,u,-17%
COCC(=O)OC/C(O)=C(\C#N)c1nc2ccccc2[nH]1,2.8µM*,-104*,2.6µM*,2.9µM*,u,u
Cc1ccccc1Nc1nn2c(=O)c3ccccc3nc2s1,-10%,10,u,u,u,3%
